Many of the other results were omitted from the sample, so hits are more common in it than they were.
ST2 inh = blocks human ST2 binding to IL-33 | AlphaLISA ST2-Fc/biotin-IL-33 interaction, 1 h | AID 1259354 | 78,000 compounds, 2.3% hits | Q01638 | inhibition, % for hits at 17 µM; in the data active means inhibition above about 30%
Target sequence (Q01638 whole entry, looked up): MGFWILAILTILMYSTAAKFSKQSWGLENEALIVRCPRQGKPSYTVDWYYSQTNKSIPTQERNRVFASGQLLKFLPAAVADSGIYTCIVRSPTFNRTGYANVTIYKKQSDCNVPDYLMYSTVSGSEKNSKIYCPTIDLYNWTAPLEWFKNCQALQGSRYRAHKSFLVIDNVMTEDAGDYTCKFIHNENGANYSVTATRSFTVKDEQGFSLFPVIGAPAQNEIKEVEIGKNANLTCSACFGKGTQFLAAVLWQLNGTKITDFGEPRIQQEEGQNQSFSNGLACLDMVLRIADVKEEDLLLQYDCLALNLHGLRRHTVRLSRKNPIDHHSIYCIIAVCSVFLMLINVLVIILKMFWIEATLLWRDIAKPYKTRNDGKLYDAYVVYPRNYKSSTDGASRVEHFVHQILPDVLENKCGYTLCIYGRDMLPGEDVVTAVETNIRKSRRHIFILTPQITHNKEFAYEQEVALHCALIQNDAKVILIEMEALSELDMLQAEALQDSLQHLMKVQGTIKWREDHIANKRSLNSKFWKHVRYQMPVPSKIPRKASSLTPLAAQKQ
Large screens that a line does not name were inactive; ! = not active in a repeat.

Cc1[nH]n(-c2ccccc2)c(=O)c1C=Nc1c(C)[nH]n(-c2ccccc2)c1=O	none
N#C/C(=C\c1ccc(O)c(O)c1)C(=O)Nc1ccccc1	none
COc1ccc2cc(S(=O)(=O)N3CCN(C)CC3)ccc2c1	none
Cc1csc2ncc(C(=O)Nc3ccon3)c(=O)n12	ST2 inh 97.0%!
COc1ccc(CC2CN(CC3CCC(N)CC3)CCO2)cc1 (stereo unspecified)	none
Cc1csc2ncc(C(=O)Nc3ccc(Cl)cc3)c(=O)n12	none
Cc1ccc(N=Cc2nc(-c3ccccc3)oc2O)cc1Cl	none
Cc1ccc2c(C(=O)CN3CCOCC3)c(C)[nH]c2c1	ST2 inh 32%
CCC(C)c1ccccc1OCCCCN1CCCC1 (stereo unspecified)	none
O=C(NCc1ccccc1)c1cc(N2C(=O)C=CC2=O)ccc1Cl	none
Cc1cccc(C(C)C)c1NC(=O)c1ccc(Cl)cc1Cl	none
CC1=C(C(=O)Nc2ccccn2)C(c2cccc([N+](=O)[O-])c2)C2=C(CCCC2=O)N1 (stereo unspecified)	none
O=C(NCc1cccc(F)c1)c1c(O)c2ccccc2[nH]c1=O	none
COc1ccc(-c2cc3ccccn3c2)c(OC)c1	ST2 inh 50%
O=C(Nc1ccc(Cl)cc1Cl)c1cnc2n(c1=O)CCS2	none
CC(C)c1nnc(NC(=O)c2ccc(Br)cc2)s1	none
CN1CCN(c2cc(N3CCN(CCO)CC3)ccc2[N+](=O)[O-])CC1	none
COc1ccc(C(=O)NC[C@H]2O[C@@H](CO)[C@@H](O)[C@H]2N2CCN(c3ccccn3)CC2)cc1	none
NNc1ccc2c(Cl)cc(Cl)c(O)c2n1	ST2 inh 35.0%
CN(Cc1ccc(Sc2nncn2C)o1)C1CCCN(Cc2ccccc2F)C1 (stereo unspecified)	none
COc1ccc(-c2nc(-c3cccc([N+](=O)[O-])c3)no2)cc1OC	none
COc1ccc(C(=O)CC2(O)C(=O)Nc3ccccc32)cc1 (stereo unspecified)	none
Cc1nc2c(C(=O)N3CCCC3)c[nH]n2c(=O)c1Cc1ccc(F)cc1Cl	none
COc1ccc(OCCN(C)Cc2ccccc2)cc1	none
Cc1cccc(NS(=O)(=O)c2ccc(F)cc2)c1	none
Cc1[nH]c2ccc(Cl)cc2c(=O)c1CN1CCOCC1	none
CCSc1nc(CC(=O)NCc2ccc(CC)cn2)cs1	none
COc1ccc(S(=O)(=O)N=C2C=C(Nc3cccc(C)c3)C(=O)c3ccccc32)cc1	ST2 inh 79%
O=C1OC(c2ccccc2Cl)=N/C1=C\C=C\c1ccccc1	ST2 inh 34.0%
O=c1oc2ccccc2c(Nc2ccccn2)c1[N+](=O)[O-]	none
COc1ccc(Oc2nc3ccccc3n3c(C)nnc23)cc1	none
CCOc1ccc2nc(NC(=O)C3CCCCC3)sc2c1	none
COc1ccc(C2C(C(=O)Nc3ccccc3)=C(C)Nc3ncnn32)cc1 (stereo unspecified)	none
CCSCCOC(=O)C1=C(C)NC2=C(C(=O)C(C(=O)OC)C(C)C2)C1c1ccc(C)cc1 (stereo unspecified)	none
O=[N+]([O-])c1cc(C(F)(F)F)ccc1N1CCN(c2ccc([N+](=O)[O-])c3cccnc23)CC1	ST2 inh 45%
O=C(CSc1ncn[nH]1)Nc1cc(C(F)(F)F)ccc1Cl	none
COC(=O)C1C(=O)C2=C(CC1C)NC(C)=C(C(=O)OC(C)C)C2c1cccc(OC)c1 (stereo unspecified)	none
CCOC(=O)C1=C(N)OC2=C(C(=O)CC(C)(C)C2)C1c1ccc(OCc2ccccc2)cc1 (stereo unspecified)	none
COc1cc(C=O)ccc1OCCCOc1ccc([N+](=O)[O-])cc1	none
Cc1ccccc1C(=O)N1CCN(c2ccc([N+](=O)[O-])c(N3CCOCC3)c2)CC1	none
CCCc1ccc(Oc2c(C)oc3cc(OC)ccc3c2=O)cc1	none
CN(C)c1ccc(/C=C2\N=C(c3ccccc3Br)OC2=O)cc1	ST2 inh 41.0%
Cc1oc(N=Cc2cn(Cc3ccccc3)c3ccccc23)c(C#N)c1C	ST2 inh 46%
Cc1c(CN[C@H]2CCN(Cc3ccccc3)C2)c2ccccc2n1CC(N)=O	none
COC1CCCN(Cc2nc(Cc3cccc(C(F)(F)F)c3)no2)C1 (stereo unspecified)	none
O=C1c2ccccc2-c2ncnc3c(S(=O)(=O)O)cc(O)c1c23	none
O=C(C1CC1)N1CCc2cc(S(=O)(=O)NCc3ccccn3)ccc21	none
CCN(CC)c1ccc(C2C3=C(CC(C)(C)CC3=O)Nc3nc(SC)[nH]c(=O)c32)cc1 (stereo unspecified)	none
CN(Cc1cccnc1)C(Cc1ccccc1)C1CCN(C(=O)C23CC4CC(CC(C4)C2)C3)CC1 (stereo unspecified)	ST2 inh 32.0%
O=C(Nc1cc2cccc([N+](=O)[O-])c2oc1=O)c1cccc(I)c1	none
COC(=O)C(C)(N)Cc1ccc(O)cc1 (stereo unspecified)	none
O=C(Nc1ccccn1)c1cccc(S(=O)(=O)N2CCCCC2)c1	none
CCOc1ccc(-n2c3nc(=O)n(C)c(=O)c-3cc3ccccc32)cc1	none
N#Cc1c(N=CC2C(=O)c3ccccc3C2=O)sc2c1CCCC2	none
N#CC1=C(N)Oc2cc(N)ccc2C1c1cccc(I)c1 (stereo unspecified)	none
Cc1nc2ccc(N(C)C)cc2s1	ST2 inh 33%
Cc1cc(C)n(CCCN(C)C(=O)c2scc3c2OCCO3)n1	none
O=[N+]([O-])c1ccc(S(=O)(=O)NC2CCCC2)cc1	none
CC(NC(=O)c1ccccc1C(=O)NC(C)c1ccccc1)c1ccccc1 (stereo unspecified)	none
COc1ccc(NS(=O)(=O)c2ccc(NC(=O)Nc3ccc(Cl)cc3)cc2)cc1	none
N#CC1=C(N)Oc2nc[nH]c(=O)c2C1c1ccccc1Cl (stereo unspecified)	ST2 inh 94.0%
CCn1c(-c2ccc(OC)c(F)c2)csc1=Nc1ccccc1	ST2 inh 73.0%
Clc1ccc(CN2CCc3ccccc3C2)cc1Cl	none
COc1ccc(Cl)cc1NC(=O)CCCn1nc([N+](=O)[O-])cc1C	none
CC1CN(S(=O)(=O)c2ccc(Cl)c(C(=O)Nc3ccccc3[N+](=O)[O-])c2)CC(C)O1 (stereo unspecified)	none
O=C1C=C(Nc2ccc(O)cc2)C(=O)c2ccccc21	ST2 inh 42%
Cc1nc2cc(CCO)ccc2s1	none
CC(=O)c1ccccc1-c1ccc2ccccc2n1	none
O=c1[nH]c(/C=C\c2ccccc2Cl)nc2ccccc12	ST2 inh 44%
O=[N+]([O-])CCc1ccc(O[C@@H]2O[C@H](CO[C@@H]3OC[C@@H](O)[C@H](O)[C@H]3O)[C@@H](O)[C@H](O)[C@H]2O)cc1	none
O=C1c2ccccc2C(=O)N1c1ncc(Cc2ccccc2Cl)s1	none
CN(CCc1ccccn1)C1CCCN(C(=O)c2ccc(=O)[nH]c2)C1 (stereo unspecified)	none
COc1ccccc1N1CCN([C@@H]2[C@H](O)[C@H](CO)O[C@@H]2CNC(=O)c2cccc(F)c2)CC1	none
Cc1cc(Cl)ccc1OCc1nc(-c2nonc2N)no1	none

Assay outcomes (PubChem BioAssay)
